Source: PubChem BioAssay (NCI)
The panel holds about 83,000 compounds, 20% with a hit somewhere; the sample as a whole holds those more often.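 How to read the values: 0–100, growth inhibition (40 = 60% inhibited); 0, no net growth; -100 to 0, cell death (-40 = 40% of starting cells died; -100 = all dead).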 A number with no mark means an inactive call. Calls of active or inactive are those of the source. How the source made its calls: active means growth percent below 10; inactive means the rest.

Assays:
Test in all cases: NCI-60 one-dose screen, 48 h (100 = growth as untreated, 0 = no growth, -100 = all killed)
Conditions in all cases: 10 µM
[1] = system: HCT-15 colon
[2] = system: HT29 colon
[3] = system: SNB-75 CNS
[4] = system: SNB-19 CNS
[5] = system: U251 CNS
[6] = system: PC-3 prostate
[7] = system: SK-MEL-5 melanoma
[8] = system: UACC-62 melanoma
[9] = system: LOX IMVI melanoma
[10] = system: SK-MEL-28 melanoma

Structure (SMILES): CC(Oc1ccc(Cl)cc1)c1ccccc1 (stereo not given)
- growth [1]: 112%
- growth [2]: 106%
- growth [3]: 97.3%
- growth [4]: 99.7%
- growth [5]: 102%
- growth [6]: 93.4%
- growth [7]: 100%
- growth [8]: 97.6%
- growth [9]: 97.5%
- growth [10]: 106%

Structure (SMILES): CCN(CC)CCn1c(=N)n(CC(O)c2ccc(Cl)c(Cl)c2)c2ccccc21 (stereo not given)
- growth [1]: 51.2%
- growth [2]: 20.1%
- growth [3]: 71.8%
- growth [4]: 102%
- growth [5]: 69.7%
- growth [6]: 80.8%
- growth [7]: 55.6%
- growth [8]: -30.5% (active)
- growth [9]: 76.1%
- growth [10]: 10.4%

Structure (SMILES): CCCc1c(C)nc2scc(-c3ccc(Cl)cc3)n2c1=O
- growth [1]: 101%
- growth [2]: 101%
- growth [3]: 97.9%
- growth [4]: 105%
- growth [5]: 97.2%
- growth [6]: 97.3%
- growth [7]: 99.1%
- growth [8]: 100%
- growth [9]: 95.8%
- growth [10]: 112%

Structure (SMILES): COc1ccc(-c2nsc3c2NC(=O)CC3c2cccc(Cl)c2)cc1 (stereo not given)
- growth [1]: 27.7%
- growth [2]: 2.95% (active)
- growth [3]: -0.284% (active)
- growth [4]: 54.3%
- growth [5]: 35%
- growth [6]: 15.7%
- growth [7]: 23%
- growth [8]: 41.6%
- growth [9]: 43.7%
- growth [10]: 49.8%

Structure (SMILES): COc1cc(-c2cc(-c3ccc(C)cc3)nc3nc(N)[nH]c(=O)c23)ccc1Oc1ccnc2cc(Cl)ccc12
- growth [1]: 88.7%
- growth [2]: 84.6%
- growth [3]: 67.5%
- growth [4]: 74.3%
- growth [5]: 81%
- growth [6]: 70.5%
- growth [7]: 84%
- growth [8]: 86.9%
- growth [9]: 86.3%
- growth [10]: 88.3%

Structure (SMILES): N#CN1CC[C@H](C(=O)Nc2ncc(-c3ccncc3)s2)C1
- growth [1]: 2.59% (active)
- growth [2]: -39.9% (active)
- growth [3]: -37.5% (active)
- growth [4]: 9.6% (active)
- growth [5]: 1.7% (active)
- growth [6]: 5.04% (active)
- growth [7]: -17.1% (active)
- growth [8]: -26.9% (active)
- growth [9]: 2.09% (active)
- growth [10]: 5.92% (active)

Structure (SMILES): NC1CCC(Nc2nc(NCc3ccc(-c4cccs4)nc3)c3ncn(C4CCCC4)c3n2)CC1 (stereo not given)
- growth [1]: 0.306% (active)
- growth [2]: -12.7% (active)
- growth [3]: -63.5% (active)
- growth [4]: 10.2%
- growth [5]: 3.21% (active)
- growth [6]: 1.6% (active)
- growth [7]: -96.8% (active)
- growth [8]: -42.4% (active)
- growth [9]: -82.1% (active)
- growth [10]: -62.3% (active)

Structure (SMILES): CCc1ccc(-c2nnc(COc3ccc(-c4nc5cc(Cl)c(Cl)cc5[nH]4)cc3OC)o2)cc1
- growth [1]: 44.9%
- growth [2]: 62.1%
- growth [3]: 48.4%
- growth [4]: 68.3%
- growth [5]: 29.1%
- growth [6]: 52.6%
- growth [7]: 84.9%
- growth [8]: 78.8%
- growth [9]: 43.3%
- growth [10]: 67.1%

Structure (SMILES): Nc1cc2c(cc1Cl)-c1ccc(Cl)cc1C2=O
- growth [1]: 99.7%
- growth [2]: 97.5%
- growth [3]: 89.7%
- growth [4]: 98.7%
- growth [5]: 91.1%
- growth [6]: 94.2%
- growth [7]: 108%
- growth [8]: 95.7%
- growth [9]: 95.1%
- growth [10]: 109%

Structure (SMILES): COc1ccc(-c2nc(-c3nc4ccc(OC)cc4[nH]3)c3ccccn23)cc1
- growth [1]: 59.7%
- growth [2]: 58.6%
- growth [3]: 57%
- growth [4]: 85.5%
- growth [5]: 61.6%
- growth [6]: 35%
- growth [7]: 59%
- growth [8]: 79%
- growth [9]: 71.1%
- growth [10]: 98.1%

Structure (SMILES): COc1cc(C2C=C(c3ccc(Cl)c(Cl)c3)N=C3SC(C)=CN32)cc(OC)c1OC (stereo not given)
- growth [1]: 64.8%
- growth [2]: 53.1%
- growth [3]: 81.7%
- growth [4]: 79.5%
- growth [5]: 51.2%
- growth [6]: 59.2%
- growth [7]: 83.9%
- growth [8]: 85.8%
- growth [9]: 41.3%
- growth [10]: 102%

Structure (SMILES): COc1cccc(C2(C)Nc3ccccc3-c3nc4ccccc4n32)c1 (stereo not given)
- growth [1]: 105%
- growth [2]: 113%
- growth [3]: 103%
- growth [4]: 105%
- growth [5]: 101%
- growth [6]: 109%
- growth [7]: 101%
- growth [8]: 102%
- growth [9]: 101%
- growth [10]: 107%

Structure (SMILES): CCCC(C)c1ccc(OCCCCCCN2CCNCC2)cc1 (stereo not given)
- growth [1]: -39.3% (active)
- growth [2]: 5.51% (active)
- growth [3]: 35.9%
- growth [4]: 56%
- growth [5]: -2.39% (active)
- growth [6]: 49.4%
- growth [7]: 53.5%
- growth [8]: -46.4% (active)
- growth [9]: -88.3% (active)
- growth [10]: 13.2%

Structure (SMILES): Cc1cccc2c1O/C(=C\c1ncc([N+](=O)[O-])n1C)C2=O
- growth [1]: 5.68% (active)
- growth [2]: -21% (active)
- growth [3]: 8.32% (active)
- growth [4]: -5.53% (active)
- growth [5]: -17.5% (active)
- growth [6]: -22.4% (active)
- growth [7]: -92.2% (active)
- growth [8]: -66.3% (active)
- growth [9]: -39.6% (active)
- growth [10]: -17.8% (active)

Structure (SMILES): Nc1ccn([C@@H]2O[C@H](COP(=O)(O)O[C@@H]3C[C@H](n4cc(F)c(=O)[nH]c4=O)O[C@@H]3COP(=O)(O)O[C@@H]3C[C@H](n4cc(F)c(=O)[nH]c4=O)O[C@@H]3COP(=O)(O)O[C@@H]3C[C@H](n4cc(F)c(=O)[nH]c4=O)O[C@@H]3COP(=O)(O)O[C@@H]3C[C@H](n4cc(F)c(=O)[nH]c4=O)O[C@@H]3COP(=O)(O)O[C@@H]3C[C@H](n4cc(F)c(=O)[nH]c4=O)O[C@@H]3COP(=O)(O)O[C@@H]3C[C@H](n4cc(F)c(=O)[nH]c4=O)O[C@@H]3COP(=O)(O)O[C@@H]3C[C@H](n4cc(F)c(=O)[nH]c4=O)O[C@@H]3COP(=O)(O)O[C@@H]3C[C@H](n4cc(F)c(=O)[nH]c4=O)O[C@@H]3COP(=O)(O)O[C@@H]3C[C@H](n4cc(F)c(=O)[nH]c4=O)O[C@@H]3COP(=O)(O)O[C@@H]3C[C@H](n4cc(F)c(=O)[nH]c4=O)O[C@@H]3COP(=O)(O)OCCOCCOCCOCCOCCOCCO)[C@H](O)C2O)c(=O)n1 (stereo not given in full)
- growth [1]: 44.6%
- growth [2]: 47.1%
- growth [3]: 86.3%
- growth [4]: 56.6%
- growth [5]: 30.3%
- growth [6]: 56.1%
- growth [7]: 2.12% (active)
- growth [8]: 25.6%
- growth [9]: 25.2%
- growth [10]: 52.3%

Structure (SMILES): Cc1ccc(-c2cc(-c3cccc(Nc4ccnc5cc(Cl)ccc45)c3)nc3nc(N)[nH]c(=O)c23)cc1
- growth [1]: 99.4%
- growth [2]: 97.5%
- growth [3]: 76.9%
- growth [4]: 84.8%
- growth [5]: 88.5%
- growth [6]: 95.8%
- growth [7]: 99%
- growth [8]: 97.7%
- growth [9]: 92.8%
- growth [10]: 110%

Structure (SMILES): COC1OC2COC(c3ccccc3)OC2C(=O)C1NC(=O)c1ccccc1 (stereo not given)
- growth [1]: 101%
- growth [2]: 105%
- growth [3]: 83%
- growth [4]: 94.9%
- growth [5]: 109%
- growth [6]: 85%
- growth [7]: 108%
- growth [8]: 93.7%
- growth [9]: 90.1%
- growth [10]: 109%

Structure (SMILES): COc1ccc(-c2nnc(SC/C(=N\O)c3ccccc3)o2)cc1
- growth [1]: 97.5%
- growth [2]: 95%
- growth [3]: 106%
- growth [4]: 99.7%
- growth [5]: 103%
- growth [6]: 86.8%
- growth [7]: 97.1%
- growth [8]: 81%
- growth [9]: 95.1%
- growth [10]: 94.3%

Structure (SMILES): O=C(COc1ccc(-c2nc3ccccc3[nH]2)cc1)N=Nc1c(O)[nH]c2ccccc12
- growth [1]: 105%
- growth [2]: 100%
- growth [3]: 104%
- growth [4]: 93.4%
- growth [5]: 55.9%
- growth [6]: 86.5%
- growth [7]: 102%
- growth [8]: 96.2%
- growth [9]: 100%
- growth [10]: 99.7%

Structure (SMILES): CCN(CC)CCOC(=O)c1ccc(NC(=O)Nc2cccc(Cl)c2)cc1
- growth [1]: 95.6%
- growth [2]: 96.3%
- growth [3]: 81.8%
- growth [4]: 108%
- growth [5]: 96.5%
- growth [6]: 94.7%
- growth [7]: 101%
- growth [8]: 102%
- growth [9]: 94.6%
- growth [10]: 106%

Structure (SMILES): CCc1c(C(=O)NCc2c(O)ccc3cccc(O)c23)[nH]c(C)c1C(C)=O
- growth [1]: 14%
- growth [2]: 58.2%
- growth [3]: 56.6%
- growth [4]: 53%
- growth [5]: 33.4%
- growth [6]: 27.4%
- growth [7]: 1.58% (active)
- growth [8]: 15.4%
- growth [9]: 16.2%
- growth [10]: 37.5%

Structure (SMILES): COc1ccc(-c2oncc2-c2cc(OC)c3c(c2)OCO3)cc1
- growth [1]: 15.9%
- growth [2]: 6.55% (active)
- growth [3]: -9.45% (active)
- growth [4]: 46.2%
- growth [5]: 28%
- growth [6]: 40.4%
- growth [7]: 17.9%
- growth [8]: 50.7%
- growth [9]: 34.2%
- growth [10]: 37%

Structure (SMILES): CC(C)(C)CC(C)(C)c1ccc(O)c(Cc2ccc(Cl)cc2Cl)c1
- growth [1]: -78.7% (active)
- growth [2]: -92.4% (active)
- growth [3]: -77.7% (active)
- growth [4]: -82.9% (active)
- growth [5]: -95.3% (active)
- growth [6]: -65.2% (active)
- growth [7]: -95.1% (active)
- growth [8]: -87.9% (active)
- growth [9]: -95.4% (active)
- growth [10]: -84.9% (active)
